Measurements: the supplement of paper PMC10849652
The full data set covers some 8,800 targets. This sample favours those with a hit. About 0.5% of all pairs of compound and target were hits. Unmarked numbers belong to inactive results.

How the values were obtained:
Test in all cases: log2 fold change, soluble protein after heating vs DMSO (PISA); higher = thermal stabilisation; K562 lysate, 10 uM; active = over 0.2 and 3.5 SD of the protein, either way, in both replicates (recomputed)
[1] = compound: C#Cc1cccc(Nc2ncnc3cc(OCCOC)c(OCCOC)cc23)c1 [erlotinib]
Outline: (§1)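 Quantification was by TMTpro 16plex LC-MS/MS with equalised channel sums, applied to the supernatant after 21,000xg for 90 min. Samples were crude K562 extract at 1 mg/mL protein in PBS pH 7.4 with 1 mM MgCl2, treated with 10 μM compound for 30 min, heated for 3 min across 48°C-58°C, pooled and brought to 0.5% NP-40 at 4°C. Values are log-two fold changes in thermal stability relative to solvent controls, from duplicates.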

[2] = compound: C/C(=N\NC(=O)C1=CC(=CC=C1)S(=O)(=O)N2CCOCC2)/C3=C(C=CC(=C3)Cl)O
Outline: as §1

[3] = compound: C1=CC(=CC=C1C2=NC3=C(N2)C=C(C=C3)C(=O)N)OC4=CC=C(C=C4)Cl
Outline: as §1

[4] = compound: C1=CC2=C(C=CC(=C2)/C=C\3/C(=O)NC(=NCC4=CC=CS4)S3)N=C1
Outline: as §1

[5] = compound: C1=CC2=NC=CN=C2C=C1/C=C/3\C(=O)NC(=O)S3
Outline: as §1

[6] = compound: C1=CC=C(C=C1)C2=NC(=C(N2)C3=CC=NC=C3)C4=CC(=C(C=C4)Cl)O
Outline: as §1

[7] = compound: C1=CC=C2C(=C1)C3=NNC4=CC=CC(=C43)C2=O
Outline: as §1

[8] = compound: C1CCN(C1)C(=O)NC2=CC=CC(=C2)NC3=NC=C(C(=N3)NCCC4=CN=CN4)Br
Outline: as §1

[9] = compound: C1CN(CCC1(CC2=CC=C(C=C2)Cl)N)C3=NC=NC4=C3C=CN4
Outline: as §1

[10] = compound: C1COCCN1CCN2C3=CC=CC=C3N=C2NC(=O)C4=CC(=CC=C4)[N+](=O)[O-] [IRAK-1-4 Inhibitor I]
Outline: as §1

Sequence of UniProt Q5SVZ6 (Q5SVZ6 whole entry, looked up): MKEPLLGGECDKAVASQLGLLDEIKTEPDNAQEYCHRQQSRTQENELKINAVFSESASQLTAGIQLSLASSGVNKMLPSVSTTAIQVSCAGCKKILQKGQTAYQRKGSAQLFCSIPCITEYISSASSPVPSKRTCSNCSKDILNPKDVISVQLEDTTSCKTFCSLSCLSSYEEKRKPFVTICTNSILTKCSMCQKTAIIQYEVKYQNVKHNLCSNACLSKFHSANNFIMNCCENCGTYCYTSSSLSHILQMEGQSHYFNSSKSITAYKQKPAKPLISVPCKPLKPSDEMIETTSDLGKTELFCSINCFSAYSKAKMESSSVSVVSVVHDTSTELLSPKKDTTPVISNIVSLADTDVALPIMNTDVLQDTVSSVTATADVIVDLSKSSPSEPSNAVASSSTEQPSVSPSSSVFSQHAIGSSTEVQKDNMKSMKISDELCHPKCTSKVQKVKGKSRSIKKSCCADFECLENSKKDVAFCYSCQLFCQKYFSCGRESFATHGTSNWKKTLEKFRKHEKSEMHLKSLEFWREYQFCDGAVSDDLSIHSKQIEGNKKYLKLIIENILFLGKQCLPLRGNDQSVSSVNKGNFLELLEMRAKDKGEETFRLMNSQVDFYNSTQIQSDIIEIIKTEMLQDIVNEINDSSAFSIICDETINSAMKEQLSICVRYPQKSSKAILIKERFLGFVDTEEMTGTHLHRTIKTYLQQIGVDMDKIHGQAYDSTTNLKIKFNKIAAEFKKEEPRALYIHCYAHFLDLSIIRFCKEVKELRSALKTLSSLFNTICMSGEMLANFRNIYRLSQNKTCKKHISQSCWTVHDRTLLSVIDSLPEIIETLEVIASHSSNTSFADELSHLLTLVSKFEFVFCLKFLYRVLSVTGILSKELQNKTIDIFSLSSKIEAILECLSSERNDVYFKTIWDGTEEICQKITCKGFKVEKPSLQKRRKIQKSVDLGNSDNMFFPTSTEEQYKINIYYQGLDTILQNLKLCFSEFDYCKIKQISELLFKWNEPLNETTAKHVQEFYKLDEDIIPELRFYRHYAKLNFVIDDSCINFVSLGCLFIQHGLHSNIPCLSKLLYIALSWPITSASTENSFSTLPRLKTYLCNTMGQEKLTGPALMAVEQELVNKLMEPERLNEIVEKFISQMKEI
Sequence of UniProt Q9UN37 (Q9UN37 whole entry, looked up): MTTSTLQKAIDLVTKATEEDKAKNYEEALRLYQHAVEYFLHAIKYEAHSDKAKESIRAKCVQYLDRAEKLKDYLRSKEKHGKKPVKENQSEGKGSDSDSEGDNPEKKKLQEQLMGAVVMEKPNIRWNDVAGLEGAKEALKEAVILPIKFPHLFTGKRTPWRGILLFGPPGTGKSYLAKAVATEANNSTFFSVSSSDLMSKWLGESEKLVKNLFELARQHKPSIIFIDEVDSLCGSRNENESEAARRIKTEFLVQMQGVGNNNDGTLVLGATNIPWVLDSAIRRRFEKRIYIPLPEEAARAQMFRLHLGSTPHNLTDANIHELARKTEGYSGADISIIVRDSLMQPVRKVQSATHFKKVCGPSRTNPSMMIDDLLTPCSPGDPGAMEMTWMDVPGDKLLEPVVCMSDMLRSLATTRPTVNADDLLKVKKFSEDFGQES
Sequence of UniProt Q86T24 (Q86T24 whole entry, looked up): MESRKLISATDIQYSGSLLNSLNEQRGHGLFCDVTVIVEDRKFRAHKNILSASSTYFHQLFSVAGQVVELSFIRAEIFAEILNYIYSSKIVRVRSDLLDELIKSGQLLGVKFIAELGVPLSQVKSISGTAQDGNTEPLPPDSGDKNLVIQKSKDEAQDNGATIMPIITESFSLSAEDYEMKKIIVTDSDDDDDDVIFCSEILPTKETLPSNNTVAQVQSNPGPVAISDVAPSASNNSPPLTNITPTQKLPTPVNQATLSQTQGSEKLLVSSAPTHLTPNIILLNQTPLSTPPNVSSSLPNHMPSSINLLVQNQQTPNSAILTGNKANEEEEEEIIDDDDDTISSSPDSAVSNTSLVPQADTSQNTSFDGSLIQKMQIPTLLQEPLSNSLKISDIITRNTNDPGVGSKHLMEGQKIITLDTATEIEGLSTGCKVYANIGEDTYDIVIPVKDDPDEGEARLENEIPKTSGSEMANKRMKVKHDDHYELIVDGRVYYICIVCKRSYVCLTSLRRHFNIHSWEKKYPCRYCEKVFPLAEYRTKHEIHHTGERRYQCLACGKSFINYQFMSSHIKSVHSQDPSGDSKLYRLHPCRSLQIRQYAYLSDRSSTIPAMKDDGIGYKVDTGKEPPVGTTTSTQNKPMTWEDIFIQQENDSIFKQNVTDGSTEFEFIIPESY
Sequence of UniProt P49750 (P49750 whole entry, looked up): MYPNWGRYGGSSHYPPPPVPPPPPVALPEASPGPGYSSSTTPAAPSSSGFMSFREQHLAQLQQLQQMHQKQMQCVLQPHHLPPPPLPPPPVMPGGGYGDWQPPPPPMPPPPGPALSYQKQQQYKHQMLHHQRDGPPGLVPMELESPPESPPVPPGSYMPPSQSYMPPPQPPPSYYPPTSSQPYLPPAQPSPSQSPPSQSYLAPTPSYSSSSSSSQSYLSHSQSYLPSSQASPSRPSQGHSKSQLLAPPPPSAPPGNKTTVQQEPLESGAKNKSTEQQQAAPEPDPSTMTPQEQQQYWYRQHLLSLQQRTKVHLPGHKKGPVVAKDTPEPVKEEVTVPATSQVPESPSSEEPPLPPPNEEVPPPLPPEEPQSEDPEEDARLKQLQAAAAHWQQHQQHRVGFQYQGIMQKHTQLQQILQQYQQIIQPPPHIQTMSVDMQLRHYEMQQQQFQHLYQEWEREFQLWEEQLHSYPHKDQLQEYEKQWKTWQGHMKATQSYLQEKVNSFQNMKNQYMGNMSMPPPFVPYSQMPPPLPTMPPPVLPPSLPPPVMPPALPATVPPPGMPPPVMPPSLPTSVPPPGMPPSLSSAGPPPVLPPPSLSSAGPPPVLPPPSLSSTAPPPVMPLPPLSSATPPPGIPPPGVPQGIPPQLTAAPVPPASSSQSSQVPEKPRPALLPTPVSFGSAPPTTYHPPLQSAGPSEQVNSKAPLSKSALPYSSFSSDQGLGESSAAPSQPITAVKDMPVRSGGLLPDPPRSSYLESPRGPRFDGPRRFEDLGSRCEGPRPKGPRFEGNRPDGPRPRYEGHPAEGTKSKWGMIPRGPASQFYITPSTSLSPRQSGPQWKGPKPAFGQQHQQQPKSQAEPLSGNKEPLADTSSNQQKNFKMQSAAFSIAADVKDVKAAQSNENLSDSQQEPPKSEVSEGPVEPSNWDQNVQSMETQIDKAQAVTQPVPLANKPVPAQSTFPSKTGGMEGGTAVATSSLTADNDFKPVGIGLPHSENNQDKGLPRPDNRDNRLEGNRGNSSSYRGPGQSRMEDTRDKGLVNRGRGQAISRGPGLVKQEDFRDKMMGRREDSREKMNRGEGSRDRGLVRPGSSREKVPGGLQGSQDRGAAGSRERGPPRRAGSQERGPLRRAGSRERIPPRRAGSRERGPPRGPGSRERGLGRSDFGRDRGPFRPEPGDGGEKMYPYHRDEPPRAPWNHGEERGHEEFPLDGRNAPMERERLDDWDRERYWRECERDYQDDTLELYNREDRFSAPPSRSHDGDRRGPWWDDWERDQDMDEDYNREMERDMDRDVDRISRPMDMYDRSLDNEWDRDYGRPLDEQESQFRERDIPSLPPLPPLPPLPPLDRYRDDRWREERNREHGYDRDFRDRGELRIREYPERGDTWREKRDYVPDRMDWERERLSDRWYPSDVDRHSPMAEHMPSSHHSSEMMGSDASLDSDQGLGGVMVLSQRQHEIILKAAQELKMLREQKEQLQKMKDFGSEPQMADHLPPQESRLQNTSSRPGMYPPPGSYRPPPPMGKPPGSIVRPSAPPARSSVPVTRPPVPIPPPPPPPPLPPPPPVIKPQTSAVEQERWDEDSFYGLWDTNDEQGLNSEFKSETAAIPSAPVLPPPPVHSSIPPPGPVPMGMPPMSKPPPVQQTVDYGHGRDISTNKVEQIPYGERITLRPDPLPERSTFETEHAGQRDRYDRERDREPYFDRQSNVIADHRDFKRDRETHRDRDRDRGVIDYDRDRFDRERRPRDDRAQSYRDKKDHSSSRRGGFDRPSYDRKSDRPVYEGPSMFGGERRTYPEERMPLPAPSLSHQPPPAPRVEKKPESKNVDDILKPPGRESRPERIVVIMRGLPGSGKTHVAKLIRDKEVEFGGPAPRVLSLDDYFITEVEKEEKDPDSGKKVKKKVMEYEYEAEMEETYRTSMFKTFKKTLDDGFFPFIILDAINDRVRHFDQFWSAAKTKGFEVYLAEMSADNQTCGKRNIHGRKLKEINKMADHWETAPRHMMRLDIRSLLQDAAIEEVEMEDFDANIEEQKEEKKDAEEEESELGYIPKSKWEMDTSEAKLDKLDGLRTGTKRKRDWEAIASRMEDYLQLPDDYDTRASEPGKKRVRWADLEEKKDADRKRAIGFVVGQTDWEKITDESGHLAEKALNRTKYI
Sequence of UniProt P30291 (P30291 whole entry, looked up): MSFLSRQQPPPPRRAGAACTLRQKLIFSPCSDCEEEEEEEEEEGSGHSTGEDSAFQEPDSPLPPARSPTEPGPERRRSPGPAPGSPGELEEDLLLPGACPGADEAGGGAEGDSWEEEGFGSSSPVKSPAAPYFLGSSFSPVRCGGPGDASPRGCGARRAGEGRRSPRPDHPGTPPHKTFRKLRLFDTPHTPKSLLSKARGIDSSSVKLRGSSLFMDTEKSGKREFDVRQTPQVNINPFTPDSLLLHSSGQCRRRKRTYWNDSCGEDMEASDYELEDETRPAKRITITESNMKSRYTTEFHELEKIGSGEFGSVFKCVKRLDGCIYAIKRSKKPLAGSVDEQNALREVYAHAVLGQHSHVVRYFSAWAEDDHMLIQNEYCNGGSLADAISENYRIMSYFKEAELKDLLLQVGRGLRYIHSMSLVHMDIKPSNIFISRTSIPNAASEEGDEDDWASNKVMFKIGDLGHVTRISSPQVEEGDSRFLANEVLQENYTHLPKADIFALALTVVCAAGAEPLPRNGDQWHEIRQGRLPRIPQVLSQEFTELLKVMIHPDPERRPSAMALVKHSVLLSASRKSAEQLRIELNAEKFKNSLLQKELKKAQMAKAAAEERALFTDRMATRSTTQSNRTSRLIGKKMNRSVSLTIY

Target	log2 fold change [1]	log2 fold change [2]	log2 fold change [3]	log2 fold change [4]	log2 fold change [5]	log2 fold change [6]	log2 fold change [7]	log2 fold change [8]	log2 fold change [9]	log2 fold change [10]
VPS54 (UniProt Q9P1Q0)	-0.018	-0.061	0.059	-0.117	0.213	-0.044	-0.114	-0.019	-0.079	0.036
VPS33A (UniProt Q96AX1)	0.024	0.005	0.024	0.035	0.018	-0.006	-0.023	-0.025	0.036	0.015
ZNF598 isoform 3 (UniProt Q86UK7)	-0.001	-0.003	0.007	-0.007	-0.045	0.006	-0.064	-0.036	-0.002	0.029
VPS4A (UniProt Q9UN37)	0.051	0.005	-0.076	0.043	-0.014	-0.017	-0.15	0.029	-0.037	-0.037
YTHDC2 (UniProt Q9H6S0)	-0.008	0.065	0.012	0.027	0.02	-0.001	0.074	-0.019	0.029	0.002
VPS16 (UniProt Q9H269)	0.059	0.026	0.048	0.024	-0.03	0.048	-0.075	0.03	0.023	0.025
YME1L1 (UniProt Q96TA2)	0.018	-0.136	-0.029	0.026	0.053	0	0.011	-0.006	0.041	0.033
YWHAQ (UniProt P27348)	0.026	0.046	0.016	0.012	0.017	0.014	0.021	-0.006	0.022	0.013
USP48 isoform 8 (UniProt Q86UV5)	0.001	-0.059	-0.011	-0.008	0.005	0.02	-0.02	0	0.018	-0.014
ZC2HC1A (UniProt Q96GY0)	0	-0.134	0.058	0.18	0.073	-0.043	-0.1	-0.054	0.009	-0.012
UXT isoform 2 (UniProt Q9UBK9)	0.012	-0.036	0.033	0.021	-0.054	0.035	0.012	-0.033	0.186	0.007
ZC3HC1 (UniProt Q86WB0)	0.011	-0.123	-0.006	0.005	-0.009	0.007	0.009	0.011	0.018	-0.003
VRK1 (UniProt Q99986)	0.009	-0.05	0.002	0.049	0.015	0.024	-0.02	0	0.02	-0.02
WDR36 (UniProt Q8NI36)	0	0.02	-0.031	0.027	-0.025	0.017	0.008	0.014	0.004	-0.049
XPOT (UniProt O43592)	0.017	-0.013	-0.041	-0.003	0.032	-0.011	-0.021	-0.004	0.025	0.016
ZBTB33 (UniProt Q86T24)	0	0.012	0.101	0.062	0.144	-0.025	-0.101	-0.053	0.068	-0.042
WEE1 (UniProt P30291)	0.079	-0.014	-0.091	-0.051	0.019	0.01	-0.006	-0.07	0.021	0.056
ZDHHC18 (UniProt Q9NUE0)	0.265	-0.057	-0.371	-0.052	-0.135	0.004	0.038	-0.022	0.075	0.13
USP3 (UniProt Q9Y6I4)	-0.001	0.05	0.033	0.031	0.018	0.011	0.014	-0.037	0.035	-0.044
WDR62 isoform 4 (UniProt O43379)	0.017	-0.027	-0.018	-0.007	-0.012	0.017	-0.052	0.024	-0.008	0.011

Target	log2 fold change [1]	log2 fold change [2]	log2 fold change [3]	log2 fold change [4]	log2 fold change [5]	log2 fold change [6]	log2 fold change [7]	log2 fold change [8]	log2 fold change [9]	log2 fold change [10]
WDR91 (UniProt A4D1P6)	0.02	0.04	-0.019	0.038	-0.034	0.002	0.019	-0.011	-0.007	-0.013
XPNPEP1 isoform 3 (UniProt Q9NQW7)	-0.001	0.023	-0.019	0.001	-0.007	-0.005	-0.011	-0.006	0.005	0.009
VPS28 (UniProt Q9UK41)	0.707	-0.039	0.004	-0.005	0.041	0.028	-0.036	-0.006	-0.018	-0.036
YEATS4 (UniProt O95619)	-0.017	-0.018	-0.018	0.045	-0.079	-0.013	-0.027	0.007	0.034	0.002
YLPM1 (UniProt P49750)	0.026	-0.04	0.035	-0.043	-0.018	-0.004	0.022	0.044	0.019	0.027
UPF3B (UniProt Q9BZI7)	-0.026	-0.109	0.042	0.02	-0.005	0.017	-0.014	-0.018	-0.008	0.008
XPO5 (UniProt Q9HAV4)	0.026	0.024	-0.02	0.005	0	-0.003	-0.044	0.008	0.035	-0.015
VAMP2 (UniProt P63027)	-0.083	0.055	-0.024	-0.063	0.063	-0.082	-0.037	0.081	-0.009	-0.033
USP34 (UniProt Q70CQ2)	0.043	0.018	-0.039	0.029	-0.008	0.012	-0.002	0.003	0.003	-0.001
USP48 (UniProt Q86UV5)	0.022	0.001	-0.015	-0.051	0.006	0.001	0.049	-0.033	0.013	-0.026
WDR45 isoform 2 (UniProt Q9Y484)	-0.047	-0.032	-0.024	-0.001	0.06	-0.008	-0.016	0.041	-0.005	-0.012
UNC13D (UniProt Q70J99)	0.019	0.023	-0.049	0.02	0.025	-0.007	-0.009	0.005	0.013	0.022
WRB (UniProt O00258)	-0.043	0.208	0.027	0.002	-0.009	-0.002	0.049	0.051	-0.064	0.101
ZNF318 (UniProt Q5VUA4)	0.026	-0.033	-0.054	-0.015	-0.078	0.003	0.004	0.023	0.004	0.012
XAB2 (UniProt Q9HCS7)	0.049	-0.088	-0.012	0.076	0.093	0.012	-0.041	0.071	-0.014	0.004
WRN (UniProt Q14191)	-0.003	-0.048	0.005	0.006	0.057	0.011	-0.077	0.02	-0.012	-0.013
ZMYM1 (UniProt Q5SVZ6)	-0.041	-0.027	-0.002	0.021	0.007	-0.036	0.041	0.043	0.025	-0.008
VHL (UniProt P40337)	0.088	0.034	-0.016	0.059	0.032	-0.09	-0.003	-0.007	-0.107	0.02
USE1 (UniProt Q9NZ43)	0.019	0.31 (active)	-0.026	-0.062	0	-0.038	-0.06	0.019	0.025	0.056
ZMYND8 isoform 19 (UniProt Q9ULU4)	-0.012	-0.058	0.023	0.011	-0.037	0.024	-0.077	-0.021	0.018	-0.025

Target	log2 fold change [1]	log2 fold change [2]	log2 fold change [3]	log2 fold change [4]	log2 fold change [5]	log2 fold change [6]	log2 fold change [7]	log2 fold change [8]	log2 fold change [9]	log2 fold change [10]
VPS35L (UniProt Q7Z3J2)	0.005	-0.016	-0.028	-0.001	0.002	0.006	-0.038	-0.028	0.006	0.04
VPS18 (UniProt Q9P253)	0.018	0.056	-0.032	-0.021	-0.016	0.051	-0.076	-0.017	0.053	-0.034
ZMYM4 (UniProt Q5VZL5)	-0.023	-0.068	0.027	0.073	-0.099	0.042	-0.088	-0.09	0.015	0.005
VPS13C (UniProt Q709C8)	-0.007	-0.003	0.038	0.008	0.017	-0.013	-0.021	0.042	-0.012	0.004
WDCP (UniProt Q9H6R7)	-0.06	0.091	0.079	0.018	0.024	0	-0.011	-0.022	0.002	0.024
VRK2 (UniProt Q86Y07)	0.04	0.039	0.113	-0.058	-0.056	0	0.064	0.064	0.196	0.049
ZNF609 (UniProt O15014)	-0.035	-0.013	0.028	-0.029	-0.053	-0.023	-0.109	-0.008	0.026	-0.005
ZNF217 (UniProt O75362)	-0.014	-0.043	0.06	-0.132	-0.004	0.027	-0.162	-0.014	0.028	0.007
VAV3 isoform 4 (UniProt Q9UKW4)	0.035	1.07	-0.029	-0.144	0.117	0.012	-0.133	0.148	-0.08	-0.017
ZNF593 (UniProt O00488)	-0.084	-0.149	0.116	0.003	0.005	-0.098	0.059	0	0.084	0.003
YES1 (UniProt P07947)	-0.045	0.064	0.005	-0.045	-0.023	-0.031	-0.105	0.027	0.016	0.003
VPS39 (UniProt Q96JC1)	0.015	-0.022	-0.005	-0.003	-0.002	0.015	-0.007	-0.034	0.031	0.019
WDR77 (UniProt Q9BQA1)	-0.008	-0.073	-0.018	0.025	-0.021	-0.009	0.011	0.004	0.014	0.002
USP10 isoform 2 (UniProt Q14694)	0.022	-0.032	0.01	0.007	-0.017	0.023	-0.028	-0.033	-0.034	-0.005
WIPI2 (UniProt Q9Y4P8)	-0.006	-0.042	-0.009	0.064	-0.037	-0.003	0.035	-0.054	-0.047	0.021
VANGL1 (UniProt Q8TAA9)	0	-0.043	-0.088	0.022	-0.149	-0.377	-0.01	-0.072	0.004	0.182
UTP3 (UniProt Q9NQZ2)	-0.051	-1.41	-0.088	-0.063	-0.039	-0.018	0.021	-0.067	-0.09	-0.041
ZHX1 (UniProt Q9UKY1)	0.02	-0.094	0.082	0.051	-0.027	-0.027	-0.077	-0.119	0.026	-0.055
VPS11 (UniProt Q9H270)	0.049	-0.037	0.014	0.034	0.014	0.011	-0.053	0.003	-0.002	-0.031
